Source: PubChem BioAssay (NCATS)
Inconclusive results are not listed. Entries that show only a call come without a potency. Active and inactive are the calls of the source. Calls follow the shape of the dose curve; as a rule, active = well fitted curve in the direction sought with a large enough effect; inconclusive = small, poorly fitted or top-dose-only effect, or another doubt; inactive = no such curve, though single readings can be large; an effect the other way counts as inactive or inconclusive.

What was measured:
[1] = qHTS of pediatric cancer cell lines to identify multiple opportunities for drug repurposing: Primary screen for TC32 cells (AID 1347089); also: nearly all actives have a fitted effect of over 60% in size; also: potency is read from the fitted curve at half-maximal effect
Outline: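 Luminescent CellTiter-Glo read-out of metabolically active TC32 cells after 48 h compound exposure. Primary: MIPE 11-point, 0.78 nM–46 µM; NPC 8-point, 0.59 nM–46 µM. Confirmatory: 11-point dilutions.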

[2] = qHTS of pediatric cancer cell lines to identify multiple opportunities for drug repurposing: Primary screen for DAOY cells (AID 1347090); also: nearly all actives have a fitted effect of over 55% in size; also: potency is read from the fitted curve at half-maximal effect
Outline: (§1)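 Viability measured as metabolically active cells via CellTiter-Glo luminescence following 48 hours of compound exposure, 11-point dilutions in confirmatory testing. 500-1,000 cells/well plated 5 hours before dosing; controls were DMSO and 2.3 µM bortezomib.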

[3] = qHTS of pediatric cancer cell lines to identify multiple opportunities for drug repurposing: Primary screen for SJ-GBM2 cells (AID 1347091); also: potency is read from the fitted curve at half-maximal effect
Outline: as §1

[4] = qHTS of pediatric cancer cell lines to identify multiple opportunities for drug repurposing: Primary screen for A673 cells (AID 1347092); also: nearly all actives have a fitted effect of over 45% in size; also: potency is read from the fitted curve at half-maximal effect
Outline: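 A673 cells (500-1,000 cells/well in growth media) were pre-incubated 5 h at 37 degrees C, then exposed to compounds for 48 h. Viability was read as CellTiter-Glo luminescence; concentration-response curves came directly from the primary screen.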

[5] = qHTS of pediatric cancer cell lines to identify multiple opportunities for drug repurposing: Primary screen for SK-N-MC cells (AID 1347093); also: potency is read from the fitted curve at half-maximal effect
Outline: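 Metabolically active cells were quantified by ATP-dependent luminescence (CellTiter-Glo, 15 min at room temperature) following 48 h treatment. Cells had been plated at 500-1,000 per well and settled for 5 h beforehand.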

[6] = qHTS of pediatric cancer cell lines to identify multiple opportunities for drug repurposing: Primary screen for NB1643 cells (AID 1347099); also: nearly all actives have a fitted effect of over 50% in size; also: potency is read from the fitted curve at half-maximal effect
Outline: (§2)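 Primary screen of approved and investigational compounds on cells in growth media at 37 degrees C, 5% CO2. MIPE set at 11-point and NPC set at 8-point dilutions; viability scored by ATP-based luminescence at 48 hours.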

[7] = qHTS of pediatric cancer cell lines to identify multiple opportunities for drug repurposing: Primary screen for LAN-5 cells (AID 1347100); also: potency is read from the fitted curve at half-maximal effect
Outline: (§3)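 Viability after 48 h compound treatment at 37C, 500-1,000 cells/well, read as ATP luminescence with CellTiter-Glo. Primary screens used 11-point (MIPE, 0.78 nM-46 µM) or 8-point (NPC, 0.59 nM-46 µM) final concentrations; follow-up screens used 11-point dilutions.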

[8] = qHTS of pediatric cancer cell lines to identify multiple opportunities for drug repurposing: Primary screen for Rh18 cells (AID 1347102); also: nearly all actives have a fitted effect of over 65% in size; also: potency is read from the fitted curve at half-maximal effect
Outline: as §3

[9] = qHTS of pediatric cancer cell lines to identify multiple opportunities for drug repurposing: Primary screen for RD cells (AID 1347104); also: nearly all actives have a fitted effect of over 55% in size; also: potency is read from the fitted curve at half-maximal effect
Outline: as §2

[10] = qHTS of pediatric cancer cell lines to identify multiple opportunities for drug repurposing: Primary screen for Rh41 cells (AID 1347108); also: nearly all actives have a fitted effect of over 70% in size; also: potency is read from the fitted curve at half-maximal effect
Outline: as §2

[11] = qHTS of pediatric cancer cell lines to identify multiple opportunities for drug repurposing: Primary screen for BT-37 cells (AID 1347094); also: potency is read from the fitted curve at half-maximal effect
Outline: as §2

[12] = qHTS of pediatric cancer cell lines to identify multiple opportunities for drug repurposing: Primary screen for NB-EBc1 cells (AID 1347095); also: potency is read from the fitted curve at half-maximal effect
Outline: as §2

[13] = qHTS of pediatric cancer cell lines to identify multiple opportunities for drug repurposing: Primary screen for Saos-2 cells (AID 1347097); also: nearly all actives have a fitted effect of over 40% in size; also: potency is read from the fitted curve at half-maximal effect
Outline: as §2

[14] = qHTS of pediatric cancer cell lines to identify multiple opportunities for drug repurposing: Primary screen for SK-N-SH cells (AID 1347098); also: nearly all actives have a fitted effect of over 65% in size; also: potency is read from the fitted curve at half-maximal effect
Outline: (§4)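 Cells (500-1,000/well) rested 5 h, then received compounds for 48 h; metabolically active cells were measured by CellTiter-Glo luminescence. Final concentrations spanned up to 46 µM (MIPE, 11-point) or 0.59 nM-46 µM (NPC, 8-point) in primary screens, 11-point in follow-ups.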

[15] = qHTS of pediatric cancer cell lines to identify multiple opportunities for drug repurposing: Primary screen for BT-12 cells (AID 1347101); also: nearly all actives have a fitted effect of over 25% in size; also: potency is read from the fitted curve at half-maximal effect
Outline: as §4

[16] = qHTS of pediatric cancer cell lines to identify multiple opportunities for drug repurposing: Primary screen for OHS-50 cells (AID 1347103); also: nearly all actives have a fitted effect of over 40% in size; also: potency is read from the fitted curve at half-maximal effect
Outline: as §4

[17] = qHTS of pediatric cancer cell lines to identify multiple opportunities for drug repurposing: Primary screen for MG 63 (6-TG R) cells (AID 1347105); also: nearly all actives have a fitted effect of over 50% in size; also: potency is read from the fitted curve at half-maximal effect
Outline: as §2

[18] = qHTS of pediatric cancer cell lines to identify multiple opportunities for drug repurposing: Primary screen for Rh30 cells (AID 1347107); also: nearly all actives have a fitted effect of over 75% in size; also: potency is read from the fitted curve at half-maximal effect
Outline: as §3

[19] = qHTS of pediatric cancer cell lines to identify multiple opportunities for drug repurposing: Primary screen for control Hh wild type fibroblast cells (AID 1347106);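 also: series mostly up to about 46 µM; a drop in luminescence marks cytotoxicity and a rise apparent proliferation; nearly all actives have a fitted effect of over 55% in size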
Outline: as §3

[20] = qHTS of pediatric cancer cell lines to identify multiple opportunities for drug repurposing: Primary screen for U-2 OS cells (AID 1347096); also: nearly all actives have a fitted effect of over 50% in size; also: potency is read from the fitted curve at half-maximal effect
Outline: as §3

| SMILES | Potency [1] | Potency [2] | Potency [3] | Potency [4] | Potency [5] | Potency [6] | Potency [7] | Potency [8] | Potency [9] | Potency [10] | Potency [11] | Potency [12] | Potency [13] | Potency [14] | Potency [15] | Potency [16] | Potency [17] | Potency [18] | Potency [19] | Potency [20] |
| --- | --- | --- | --- | --- | --- | --- | --- | --- | --- | --- | --- | --- | --- | --- | --- | --- | --- | --- | --- | --- |
| O=c1cccc2n1CC1CNC[C@H]2C1 | inactive | 18700 nM (active) | 5900 nM (active) | 4690 nM (active) | 4690 nM (active) | 5900 nM (active) | 2960 nM (active) | 3320 nM (active) | 18700 nM (active) | 11800 nM (active) |  |  |  |  |  |  |  |  |  |  |
| C[C@]12COC(=O)C[C@@H]1CC[C@@H]1[C@H]2CC[C@@]2(C)[C@H]1CC[C@]2(C)O | inactive | inactive | inactive | inactive | inactive | inactive | inactive | inactive | inactive | inactive | inactive | inactive | inactive | inactive | inactive | inactive | inactive | inactive |  |  |
| CC(C)(C)C(O)C(Oc1ccc(Cl)cc1)n1cncn1 (centres undefined) | inactive | inactive | inactive | inactive | 1 nM (active) | inactive | inactive | inactive | inactive | inactive | inactive | inactive |  |  | inactive |  |  | inactive | inactive |  |
| Cc1ccc(Cl)c(O)c1 | inactive | inactive | inactive | inactive | inactive | inactive | inactive | inactive | inactive | inactive | inactive | inactive | inactive | inactive | inactive | inactive | inactive | inactive | inactive |  |
| O=C(O)c1cc(Oc2ccc(C(F)(F)F)cc2Cl)ccc1[N+](=O)[O-] | inactive | inactive | inactive | inactive |  | inactive | inactive | inactive | inactive | inactive | inactive | inactive | inactive | inactive | inactive | inactive | inactive | inactive |  | inactive |
| CO[C@H]1CCC(O[C@H]2C[C@H]([C@]3(C)CC[C@]4(C[C@H](O)[C@@H](C)[C@@H]([C@@H](C)C=C(C)C(=O)[C@H](C)C[C@H](C)C(=O)O)O4)O3)O[C@]3(O[C@@H]([C@H]4O[C@@](O)(CO)[C@H](C)C[C@H]4C)C[C@H]3C)[C@H]2C)O[C@H]1C (some centres undefined) | 18600 nM (active) | 4690 nM (active) | 2090 nM (active) | 1480 nM (active) | 187 nM (active) | 1050 nM (active) | 372 nM (active) | 2960 nM (active) | 1870 nM (active) | 1870 nM (active) | 344 nM (active) | 209 nM (active) | 2640 nM (active) | 30400 nM (active) | 273 nM (active) | 217 nM (active) | 7430 nM (active) | 3720 nM (active) |  |  |
| CC(C)(O)C=CC(=O)[C@](C)(O)[C@H]1[C@H](O)C[C@]2(C)[C@@H]3CC=C4[C@@H](C=C(O)C(=O)C4(C)C)[C@]3(C)C(=O)C[C@@]12C | 1310 nM (active) | 187 nM (active) | 209 nM (active) | 187 nM (active) |  | 37.2 nM (active) | 74.3 nM (active) | 52.6 nM (active) | 166 nM (active) | 469 nM (active) | 1370 nM (active) | 332 nM (active) | 105 nM (active) |  | 243 nM (active) | 137 nM (active) | 29.6 nM (active) | 8330 nM (active) |  | 148 nM (active) |
| CCC(=O)O[C@@H]1C=C2CCC3C(CCC4(C)C3CC[C@@H]4OC(=O)CC)C2CC1 (some centres undefined) | inactive | inactive | inactive | inactive | inactive | inactive | inactive | inactive | inactive | inactive | inactive | inactive | inactive | inactive | inactive | inactive | inactive | inactive | inactive |  |
| C#C[C@]1(O)C=C[C@@H]2[C@@H]3CCC4=CC(=O)CC[C@@H]4[C@H]3CC[C@@]21CC | inactive | inactive | inactive | inactive |  | 8330 nM (active) | inactive | inactive | inactive | inactive | inactive |  | inactive | inactive |  | inactive | inactive | inactive | inactive | inactive |
| CC1=C(O)C(=O)C=C2C1=CC=C1[C@@]2(C)CC[C@@]2(C)[C@@H]3C[C@](C)(C(=O)O)CC[C@]3(C)CC[C@]12C | 7390 nM (active) | 935 nM (active) | 935 nM (active) | 1180 nM (active) |  | 1660 nM (active) | 1870 nM (active) | 1870 nM (active) | 1320 nM (active) | 1480 nM (active) | 4850 nM (active) | 743 nM (active) | 2350 nM (active) |  | 2730 nM (active) | 2430 nM (active) | 935 nM (active) | 4690 nM (active) |  |  |
| O=C(Oc1ccc([N+](=O)[O-])cc1)N1CCC(C(O)(c2ccc3c(c2)OCO3)c2ccc3c(c2)OCO3)CC1 | inactive | inactive | inactive |  | 16600 nM (active) |  | inactive |  | inactive | inactive |  | inactive | inactive |  | inactive |  | inactive | inactive | inactive | inactive |
| COc1ccc2c(c1)CN(C)CC2c1ccc(Cl)c(Cl)c1 (centres undefined) | inactive | inactive | 18700 nM (active) |  | 18700 nM (active) |  | 20900 nM (active) | inactive |  | inactive |  |  | 18700 nM (active) |  |  | 21700 nM (active) | inactive | inactive | inactive | inactive |
| Nc1ccc(Cl)cc1N | inactive | inactive | inactive |  | inactive | inactive | 24300 nM (active) | inactive | inactive | inactive |  |  |  |  | inactive | inactive | inactive | inactive | inactive | inactive |
| CCOC(=O)Nc1ccc(NCc2ccc(F)cc2)cc1N | inactive | inactive | inactive | 18700 nM (active) |  |  |  | inactive | 26400 nM (active) |  | inactive | inactive | inactive |  | inactive | inactive | inactive | inactive | inactive | inactive |
